Consider six compounds from PubChem BioAssay.

Where “and” joins values, the source holds several entries; their conditions need not be identical. Equal values may be shown once. Calls of active or inactive are those of the source. Unless noted, the rule behind the calls is not given here.

Assay [1] can be described thus: A549 cell viability effects, profiling panel, calcein-AM fluorescence, 48 h, basal (AID 1162). Note: test concentration not given here. As to conditions: higher = more signal.
A short description of assay [2]: adipocyte viability effects, profiling panel, cell-based, 3T3-L1 adipocytes, calcein-AM fluorescence, 48 h, basal (AID 1163). Note: test concentration not given here. As to conditions: 3T3-L1 adipocytes viability, higher = more signal.
Assay [3] in a line: HepG2 cell viability effects, profiling panel, calcein-AM fluorescence, 48 h, basal (AID 1164). Note: test concentration not given here. The settings on record: higher = more signal.
The nature of assay [4]: MM1S cell viability effects, profiling panel, calcein-AM fluorescence, 48 h, basal (AID 1165).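 Note: viability of MM1S multiple myeloma cells under basal unstimulated conditions; test concentration not given here.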 The settings on record: higher = more signal.
A short description of assay [5]: basal RPMI8226 viability, no added stimulus, profiling panel, cell-based, calcein-AM fluorescence, 48 h, PK04 Diversity Set (AID 1166).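 Note: cells grown under basal conditions without added stimulus; test concentration not given here.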 As to conditions: RPMI8226 myeloma viability, higher = more signal.
The nature of assay [6]: basal HepG2 mitochondrial membrane potential changes, profiling panel, cell-based, JC-1 fluorescence, 24 h, 100 nL compound (AID 1167). Note: test concentration not given here. As to conditions: higher = more signal.
A short description of assay [7]: basal 3T3-L1 adipocyte mitochondrial potential changes, profiling panel, cell-based, JC-1 fluorescence, 3T3-L1 adipocytes, 24 h, 100 nL compound (AID 1168). Note: test concentration not given here. The settings on record: JC-1 mitochondrial fluorescence, higher = more signal, called active from +8 up or from −8 down.
The nature of assay [8]: basal RPMI8226 mitochondrial membrane potential changes, profiling panel, cell-based, JC-1 fluorescence, 24 h, 100 nL compound (AID 1169). Note: test concentration not given here. The settings on record: RPMI8226 myeloma, JC-1 mitochondrial potential fluorescence, higher = more signal.
The nature of assay [9]: basal MM1S mitochondrial membrane potential changes, profiling panel, cell-based, JC-1 fluorescence, 24 h, 100 nL compound (AID 1170). Note: test concentration not given here. The settings on record: higher = more signal.
Assay [10] in a line: A549 lung cancer cell viability effects, profiling panel, resazurin fluorescence, 24 h, PK04 Diversity Set (AID 1171). Note: test concentration not given here. As to conditions: higher = more signal, called active from +8 up or from −8 down. A general note: Resazurin is reduced to fluorescent resorufin, in cell work by metabolically active cells.
The nature of assay [11]: HepG2 liver cancer cell viability effects, profiling panel, resazurin fluorescence, 24 h, PK04 Diversity Set (AID 1172). Note: test concentration not given here. The settings on record: higher = more signal.
Assay [12] in a line: basal S. cerevisiae growth modulation, no modifier, primary screen, OD600, strain BY4716, 24 h, basal condition (AID 1173). The settings on record: OD600, 24 h, higher = more signal, called active from +8 up or from −8 down.
A short description of assay [13]: MM1S myeloma cell viability, profiling panel, resazurin fluorescence, basal, 24 h, PK04 Diversity Set (AID 1174).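 Note: MM1S multiple myeloma cell line; test concentration not given here.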 The settings on record: higher = more signal, called active from +8 up or from −8 down.
The target of assay [14] is Dihydroorotate dehydrogenase (quinone), mitochondrial (Plasmodium falciparum (isolate 3D7)) (UniProt Q08210). The experiment in a line: PfDHODH enzyme inhibitors, primary screen, biochemical, C-terminal His tag, absorbance 600 nm (AID 1175).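 Note: recombinant parasite enzyme with a five histidine tag at its C terminus; test concentration not given here.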 The settings on record: DCIP absorbance 600 nm, higher = more signal, called active from +8 up or from −8 down.
Assay [15] in a line: S. cerevisiae RM11-1a growth modifiers, primary screen, strain RM11-1a, OD600, basal, 24 h (AID 1177).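 Note: cultures grown under basal conditions with no added stressor; test concentration not given here.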 As to conditions: OD600, 24 h, higher = more signal, called active from +8 up or from −8 down.
The nature of assay [16]: E. coli acrAB mutant growth effects, primary screen, E. coli filamentation inducers, strain DRC39, OD650, 24 h (AID 1178).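 Note: growth measured as culture turbidity by optical density at 650 nm; test concentration not given here.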 The settings on record: higher = more signal, called active from +8 up or from −8 down.
The nature of assay [17]: E. coli acrAB mutant growth effects, primary screen, E. coli filamentation inducers, strain DRC39, OD650, 48 h (AID 1179).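 Note: screen aims at cell division blockers that make cells filament.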 As to conditions: E. coli DRC39 delta-acrAB growth, higher = more signal, called active from +8 up or from −8 down.
Assay [18] can be described thus: RPMI8226 myeloma cell viability, profiling panel, resazurin fluorescence, basal, 24 h, PK04 Diversity Set (AID 1180).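 Note: RPMI8826 multiple myeloma cell line at 5000 cells per well; test concentration not given here.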 The settings on record: higher = more signal.
In assay [19] the target is E3 ubiquitin-protein ligase XIAP (Homo sapiens) (UniProt P98170). The experiment in a line: XIAP binders, primary screen, biophysical, small-molecule microarray, fluorescence 635 nm (AID 1181).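 Note: score merges 667 nm emission and signal to noise over triplicate slides.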 As to conditions: small-molecule microarray binding, higher = more signal.
Assay [20] can be described thus: P. aeruginosa biofilm formation inhibitors, primary screen, strain PAO1, LB-PBS medium, absorbance 600 nm (AID 1176). Note: test concentration not given here. The settings on record: P. aeruginosa PAO1 growth/biofilm, A600, 12 h; higher = more signal.

Chain of Dihydroorotate dehydrogenase (quinone), mitochondrial (Plasmodium falciparum (isolate 3D7)) (Q08210 whole entry, looked up): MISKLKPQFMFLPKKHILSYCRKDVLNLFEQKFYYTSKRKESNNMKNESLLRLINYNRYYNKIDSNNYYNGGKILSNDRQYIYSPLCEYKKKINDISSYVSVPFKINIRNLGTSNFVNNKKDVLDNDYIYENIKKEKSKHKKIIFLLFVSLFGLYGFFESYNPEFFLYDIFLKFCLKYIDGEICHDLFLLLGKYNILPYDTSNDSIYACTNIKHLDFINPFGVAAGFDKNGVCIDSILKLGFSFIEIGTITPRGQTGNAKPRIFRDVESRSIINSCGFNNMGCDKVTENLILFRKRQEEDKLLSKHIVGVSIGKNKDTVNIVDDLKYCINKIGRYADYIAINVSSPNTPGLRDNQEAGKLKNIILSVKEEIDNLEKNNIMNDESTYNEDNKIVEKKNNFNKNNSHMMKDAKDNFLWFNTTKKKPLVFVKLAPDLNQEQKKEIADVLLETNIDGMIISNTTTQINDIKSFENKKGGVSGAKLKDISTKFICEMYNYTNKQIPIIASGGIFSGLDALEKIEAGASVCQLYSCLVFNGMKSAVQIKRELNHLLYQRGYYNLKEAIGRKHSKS
Chain of E3 ubiquitin-protein ligase XIAP (Homo sapiens) (P98170 whole entry, looked up): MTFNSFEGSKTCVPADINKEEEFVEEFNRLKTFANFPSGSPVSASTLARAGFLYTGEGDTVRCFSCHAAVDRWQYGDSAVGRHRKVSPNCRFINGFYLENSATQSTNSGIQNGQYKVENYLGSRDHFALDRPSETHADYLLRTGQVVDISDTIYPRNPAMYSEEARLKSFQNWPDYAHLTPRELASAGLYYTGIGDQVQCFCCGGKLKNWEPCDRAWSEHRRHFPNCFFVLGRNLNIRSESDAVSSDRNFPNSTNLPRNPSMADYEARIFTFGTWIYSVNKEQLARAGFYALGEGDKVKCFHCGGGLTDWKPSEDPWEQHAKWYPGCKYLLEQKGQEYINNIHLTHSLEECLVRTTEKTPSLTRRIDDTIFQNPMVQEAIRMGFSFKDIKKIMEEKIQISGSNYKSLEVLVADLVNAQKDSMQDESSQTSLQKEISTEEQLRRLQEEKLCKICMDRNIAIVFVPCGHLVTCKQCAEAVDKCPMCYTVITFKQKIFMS

Take `CC(C)N1CC=CC23O[C@@H]4C=CCCOC(=O)C4[C@H]2C(=O)N(C(C)CO)[C@@H]3C1=O` (some centres undefined): the z-score was -0.507 and 0.287 in assay [1]; 1.61 and 1.45 in assay [2]; -0.658 and -0.153 in assay [3]; 1.24 and 0.914 in [4]; 0.264 and 0.678 in assay [5]; 0.534 and 0.979 in [6]. Also, the z-score was 1.21 (inactive) and 1.41 (inactive) in [7]; 0.0803 and 0.664 in [8]; 1.69 and 1.02 in assay [9]; 0.0618 (inactive) and 0.502 (inactive) in [10]; -0.0777 and -1.21 in assay [11]; -1.44 (inactive) and 0.111 (inactive) in assay [12]. The z-score in [13] is 0.963 (inactive) and 0.93 (inactive); in assay [15] it was -1.2 (inactive) and 0.934 (inactive); in assay [16], 1.2 (inactive) and 1.42 (inactive); in assay [17], 0.847 (inactive) and 1.13 (inactive); in assay [18], 1.32 and 0.67. Moreover, the composite z-score in assay [14] was -0.0877 (inactive) and 1.49 (inactive); in assay [19] it was -0.128 and -0.133.

In the case of `C=CCN(Cc1ccccc1)C(=O)C(c1cccs1)N(C(=O)/C=C\C(=O)O)c1ccc(CCO)cc1` (centres undefined), the z-score in assay [1] is -0.636 and -0.0917; in [2], 0.0605 and -0.16; in assay [3], 0.391 and 0.373; in assay [4] it was 1.49 and 1.81; in [5] it was 0.586 and 0.894; in [6], 1.26 and 0.706. Also, the z-score in [7] is 0.645 (inactive) and 1.1 (inactive); in [8] it was 0.648 and 0.272; in [9], -1.19 and -0.751; in [10], -0.29 (inactive) and -0.14 (inactive); in assay [11], -0.42 and -0.633; in assay [12], 0.0593 (inactive) and -0.0181 (inactive). In addition, the z-score is -0.0351 (inactive) and -0.273 (inactive) in assay [13]; -0.208 (inactive) and 0.233 (inactive) in [20]; 0.374 (inactive) and 0.514 (inactive) in assay [15]; 0.866 (inactive) and 0.736 (inactive) in assay [16]; 0.722 (inactive) and 0.609 (inactive) in [17]; 0.565 and -0.122 in [18]. Also, the composite z-score in assay [14] was -0.866 (inactive) and -0.0473 (inactive); in assay [19], -0.0987 and 0.035.

As to `Cc1cc2c(nc1C)CCCN2CC(O)CN1CCCc2nc(-c3ccc(Br)cc3)ccc21` (centres undefined), the z-score in assay [1] is -0.243 and -0.599; in assay [2], 0.929 and 0.303; in assay [3], -0.749 and -0.129; in assay [4], 0.916 and -1.24; in assay [5] it was -2.13 and -0.178; in assay [6], 0.36 and 0.768. Besides, the z-score was -0.855 (inactive) and -1.29 (inactive) in assay [7]; 0.144 and -0.0117 in assay [8]; -0.488 and 0.538 in [9]; -0.347 (inactive) and 0.0661 (inactive) in [10]; -0.366 and -0.367 in assay [11]; -7.09 (inactive) and -1.64 (inactive) in assay [12]. Moreover, the z-score in [13] was -0.959 (inactive) and -0.771 (inactive); in assay [20], -0.257 (inactive) and -0.0569 (inactive); in assay [15] it was 1.37 (inactive) and 0.795 (inactive); in [16] it was -0.342 (inactive) and 0.458 (inactive); in assay [17] it was -0.752 (inactive) and 0.0169 (inactive); in assay [18], 0.0199 and -0.821. In addition, the composite z-score in assay [14] was 1.95 (inactive) and 1.18 (inactive); in assay [19] it was 1.1 and 1.9.

For `C=CCN(CCCC)C(=O)C(c1cccs1)N(C(=O)/C=C\C(=O)O)c1c(Cl)cccc1CO` (centres undefined), the z-score in [1] was -0.163 and -0.667; in assay [2] it was 0.441 and 0.526; in assay [3], -0.934 and -0.809; in assay [4], 1.43 and 1.51; in [5], -0.097 and -0.435; in [6], -0.25 and -0.417. Besides, the z-score in [7] is -0.96 (inactive) and 0.0799 (inactive); in assay [8], 0.819 and 1.04; in assay [9] it was -0.153 and -0.712; in assay [10], -0.352 (inactive) and 0.397 (inactive); in assay [11], 0.766 and 0.197; in assay [12], 0.405 (inactive) and -0.407 (inactive). Besides, the z-score in assay [13] was -1.21 (inactive) and -0.193 (inactive); in assay [20], 0.991 (inactive) and 0.922 (inactive); in assay [15] it was 0.201 (inactive) and 0.0171 (inactive); in assay [16], 0.591 (inactive) and 0.408 (inactive); in [17], 0.339 (inactive) and 0.354 (inactive); in assay [18], -0.101 and -0.108. The composite z-score was 0.005 (inactive) and 0.0035 (inactive) in assay [14]; -0.0857 and -0.0807 in assay [19].

Consider `CCOC(=O)c1ccc(NC(=O)O[C@H]2[C@H](OC(=O)Nc3ccccc3)[C@@H](OC(=O)Nc3ccccc3)[C@@H](OC)O[C@@H]2CO)cc1`, for which the z-score is -1 and -2.09 in assay [1]; 1.79 and 1.14 in assay [2]; -1.92 and -2.54 in assay [3]; -1.83 and -2.21 in [4]; -1.56 and -2.49 in [5]; -1.05 and -0.323 in assay [6]. The z-score in assay [7] is 2.13 (inactive) and 0.661 (inactive); in assay [8] it was -0.464 and -0.37; in [9], -0.447 and -0.575; in assay [10], -3.35 (inactive) and -3.84 (inactive); in assay [11], -1.97 and -1.75; in [12] it was 2.09 (inactive) and 0.61 (inactive). Also, the z-score is -2.14 (inactive) and -3.07 (inactive) in assay [13]; 1.94 (inactive) and 1.5 (inactive) in assay [20]; 2.51 (inactive) and 2.87 (inactive) in [15]; 0.028 (inactive) and 0.188 (inactive) in [16]; -0.343 (inactive) and -0.714 (inactive) in [17]; -1.82 and -1.87 in [18]. In addition, the composite z-score is 0.146 (inactive) and 0.755 (inactive) in assay [14]; 0.39 and -0.146 in [19].

Consider `COC(=O)[C@@]1(Cc2ccc(OC)cc2)[C@H]2c3cc(C(=O)N(C)C)n(Cc4ccc(O)c(OC)c4)c3C[C@H]2CN1C(=O)c1ccccc1`, for which the z-score in [1] was -0.352 and 0.46; in [2], 0.865 and 0.215; in assay [3], -0.0117 and 0.763; in [4] it was 0.0138 and -1.26; in assay [5], -0.475 and -2.77; in [6], 2.46 and 2.03. Also, the z-score in assay [7] was -0.0971 (inactive) and 0.395 (inactive); in [8], 0.178 and -0.792; in assay [9] it was -0.74 and -1.95; in [10] it was 1.06 (inactive) and -1.21 (inactive); in [11], 0.613 and -0.518; in assay [12] it was 1.5 (inactive) and 1.69 (inactive). Besides, the z-score in assay [13] is -0.475 (inactive) and -1.77 (inactive); in assay [20], -0.499 (inactive) and -0.347 (inactive); in assay [15] it was 0.884 (inactive) and 1.29 (inactive); in assay [16], 0.247 (inactive) and 0.423 (inactive); in assay [17], -0.128 (inactive) and -0.102 (inactive); in [18], 0.381 and -2.92. Further, the composite z-score was 0.243 (inactive) and 0.355 (inactive) in assay [14]; -0.207 and 0.277 in [19].
